# Many of the other results were omitted from the sample, so hits are more common in it than they were.
# TTR transcr act = activators of transthyretin transcription | SH-SY5Y TTR promoter Gaussia luciferase, luminescence; 100% = recombinant luciferase protein wells | activation, % at 16.7 µM | hit rate 1.3% among 92,000 | AID 1117267;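 active = activation above the mean of all tested compounds plus 3 SD, cut at about 9.5% in these data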;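 also: cells exposed to compounds for one day before reading; 0% = median of all test compound wells on the plate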
# HuH7 TTR inh = decreases TTR transcription in HuH7 cells in activator counter-screen; shares compounds with TTR transcr act; HuH7 TTR promoter-Gaussia luciferase reporter, luminescence; inhibition, % at 16.7 µM; hit rate 4% among 1,100;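 active = average inhibition above the solvent-only control wells' mean plus 3 SD, cut at about 15% in these data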;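 also: 0% = cells with DMSO only and 100% = cells with inhibitor control FD; inhibitors lower well luminescence so higher value means more inhibition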
# TTR act confirm = confirmation of human transthyretin transcription activators; shares compounds with TTR transcr act; 1,100 tested, under 10 active; SHSY5Y TTR promoter Gaussia luciferase, luminescence; 100% = purified Lucia enzyme wells, no cells; activation, % at 16.7 µM; AID 1117280;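 active = mean activation above a set limit taken from the earlier primary screen, cut at about 11% in these data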;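 also: 0% = DMSO-treated cells and 100% = recombinant Lucia luciferase without cells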
# An asterisk follows results filed as active.
SMILES,TTR transcr act,others
CCOC(=O)C1CCN(C(=O)/C=C/c2ccc(OC)cc2)CC1,1,
COC(=O)C[C@H]1c2cc(C(F)(F)F)ccc2S(=O)(=O)N1Cc1ccccc1,1,
O=C(C1CC1)N1CCN=C1SCc1ccccc1,-2,
COCc1ccc(CN2CCC(n3nccc3NC(=O)c3ccc4c(c3)OCO4)CC2)o1,3,
COC(=O)[C@]1(CC(C)C)N[C@H](c2ccc(-c3ccc(F)cc3)c(OC)c2)[C@@H]2C(=O)N(C)C(=O)[C@@H]21,13*,HuH7 TTR inh=-11;TTR act confirm=0
COc1ccc(NC(=O)CSCC(=O)Nc2ccc(S(=O)(=O)N3CCCC3)cc2)cc1,0,
COC(=O)c1cnn(-c2ccccc2)c1/C=N/NC(=S)Nc1ccccc1,11*,HuH7 TTR inh=-5;TTR act confirm=-1
Oc1ccc(C(=S)N2CCCCC2)cc1,10*,HuH7 TTR inh=2;TTR act confirm=-1
CN(C(=O)COC(=O)c1c[nH]c(=O)[nH]c1=O)C1CCCCC1,23*,
CC(C)(C)NC(=O)CCCSc1nc2ccccc2s1,-1,
COc1ccc([C@H]2CC(=O)C[C@@H](CCn3cc(-c4ccncc4)nn3)O2)cc1,-1,
O=C1CCCc2c1cc(C(=O)O)c(=O)n2-c1ccccc1,2,
COc1ccc(CN(C)C[C@H]2Oc3c(NC(=O)Nc4ccccc4)cccc3C(=O)N([C@H](C)CO)C[C@@H]2C)cc1,-3,
O=C(COc1ccc(-n2cnnn2)cc1)Nc1ccc(F)c(F)c1F,-1,
O=[N+]([O-])c1cccc(-c2noc3c2-c2nc(Cc4cccc5ccccc45)sc2CC3)c1,34*,HuH7 TTR inh=-17;TTR act confirm=1
CCN1C(=O)[C@H]2[C@H]3CN=C(SCc4ccc(C#N)cc4)N3[C@@](C)(C(=O)OC)[C@H]2C1=O,-1,
COc1cccc(NC(=O)NC2CCCCN(Cc3ccccc3C)C2=O)c1 (stereo not given),-3,
O=C(NC1CCCCN(Cc2ccc(Cl)cc2)C1=O)c1ccc2ccccc2c1 (stereo not given),-1,
COc1cc(NC(=S)N(C)C)c(OC)cc1Cl,3,
COC(=O)c1sccc1NC(=O)CC1C(=O)NCCN1C(=O)c1ccc(C)c(C)c1 (stereo not given),-1,
CCOc1cc2[nH]c(=S)n(CCCOC)c(=O)c2cc1OCC,0,
COc1ccc2c(c1)sc(=N)n2CC(=O)Nc1cc(C)cc(C)c1,1,
CCN(C(=S)Nc1ccc(C(C)=O)cc1)C1CCCCC1,32*,HuH7 TTR inh=-4;TTR act confirm=0
COc1ccc(C=NNC(=O)CCCC(=O)NN=Cc2ccc(OC)c(OC)c2)cc1OC,0,
Cc1cc(N2CCN(C)CC2)nc2ccc(NC(=S)NCCN3CCc4ccccc4C3)cc12,-1,
SMILES,TTR transcr act,others
CC1CN(CC(=O)c2c(N)n(Cc3ccccc3)c(=O)n(C)c2=O)CC(C)O1 (stereo not given),-2,
COc1cccc(NC(=O)CN(C)C(=O)c2c(-c3c(F)cccc3Cl)noc2C)c1,1,
O=C(Nc1ccnn1C1CCN(Cc2ccc(O)c(Cl)c2)CC1)C1CCCC1,1,
O=C(NC(=S)Nc1ccc(S(=O)(=O)Nc2nccs2)cc1)c1cccc(F)c1,1,
O=C(NNc1c(Cl)cccc1Cl)c1cccs1,4,
Cc1ccccc1Sc1ncnc2onc(C)c12,-4,
O=C(NNc1nc2cc3c(cc2s1)OCO3)c1cccc(F)c1,-1,
C[C@@H]1CCN(C2CC2)S(=O)(=O)c2ccc(N3CC[C@H](N(C)C)C3)cc2O1,2,
Nc1nc(/C=C/c2cccnc2)nc(-c2ccccc2O)n1,-1,
COc1ccc(-n2c(C)cc(C(=O)COC(=O)Cn3cnc4ccccc43)c2C)cc1,-3,
Cc1ccc(C(=O)Nc2c(C)cc(-c3ccccc3)oc2=O)cc1,-1,
Cn1cnnc1SCc1ccccc1,18*,HuH7 TTR inh=-11;TTR act confirm=0
O=C(NCc1ccccc1)NC(=O)c1ccc(Cl)cc1,25*,HuH7 TTR inh=-10;TTR act confirm=0
COc1ccc(C2NC(=O)N(C)C3=C2C(=O)CC(C)(C)C3)cc1OC (stereo not given),2,
CCC(=O)Nc1nnc(-c2ccco2)o1,1,
COC(=O)CN1C(=O)N(c2ccccc2)C(N(O)C(=O)Nc2ccccc2)C1(C)C (stereo not given),2,
Cc1cc(-c2ccccc2)[nH]c(=O)c1C#N,0,
O=C(NCCN1CCCC1)c1ccccc1Cl,0,
CCOC(=O)C1=C[C@@H](CC)N(S(=O)(=O)c2ccc([N+](=O)[O-])cc2)[C@H]1c1ccccc1,48*,HuH7 TTR inh=-4;TTR act confirm=0
Cc1ccc(CNC(=O)O[C@H]2CC[C@@]34CCCN3C(=O)CCC[C@H]4[C@H]2C)o1,0,
C[C@H]1[C@H](N(Cc2ccccc2)Cc2ccccc2)CC[C@@]23CCCN2C(=O)CCC[C@@H]13,0,
O=C(c1ccccc1NS(=O)(=O)c1ccc([N+](=O)[O-])cc1[N+](=O)[O-])N1O[C@@H]2C=C[C@H]1C2,-1,
O=C(CCS(=O)(=O)c1ccc(Cl)cc1)N1CCN(c2ccc(F)cc2)CC1,1,
COc1cc(OC)cc(C(=O)Nc2ccccc2N2CCOCC2)c1,-1,
COC(=O)c1ccc(Cn2ccc3ccc(-c4ccc5ccn(C(=O)c6ccccc6)c5c4)cc32)cc1,2,
SMILES,TTR transcr act,others
Cc1c(C(=O)O)cnc2cc(-c3ccc(Cl)cc3)nn12,-1,
CCOC(=O)C1(C)CCCN1C(=O)c1ccc(C(=O)OC)cc1 (stereo not given),0,
COC(=O)c1ccccc1SC1CC(=O)N(c2ccccc2)C1=O (stereo not given),21*,HuH7 TTR inh=-13;TTR act confirm=0
C/C(=N/NC(=O)Cc1c(C)[nH][nH]c1=O)c1ccc(O)cc1,0,
COc1ccc(NC(=O)c2cc(C)cc(C)c2)cc1[N+](=O)[O-],19*,HuH7 TTR inh=-8;TTR act confirm=1
CCCCNCc1cc(OC)c(OCC(N)=O)cc1Br,1,
Fc1ccccc1C1CC(c2ccco2)=Nc2ccccc2S1 (stereo not given),0,
CCC(C)N1C(=O)c2ccccc2C1C(=O)NC1CCCCCC1 (stereo not given),15*,HuH7 TTR inh=-24;TTR act confirm=0
O=C(Cc1cccs1)N/N=C/c1ccccn1,15*,HuH7 TTR inh=-11;TTR act confirm=0
Cc1ccc(Cn2cc(COC(=O)N3CCOCC3)nn2)cc1,-1,
Cc1ccccc1CN1[C@@H](C)[C@H](c2ccccc2)Oc2cccc(N3CCCC3)c2S1(=O)=O,-1,
Cc1nc(-c2ccc(Cl)cc2)sc1C(=O)NNC(=O)C(C)C,3,
Cn1c(NC(=O)c2ccccc2C(F)(F)F)cc(=O)n(C)c1=O,0,
CC(C)(C)S(=O)(=O)N1Cc2cc(CO)ccc2[C@@H]1CCO,3,
C#CCOCCOCCOCCNc1nc(N2CCN(C(=O)[C@H](CO)n3cc([C@@H](N)C(C)C)nn3)CC2)nc(N2CCN(C(=O)[C@H](CCCCN)n3cc([C@@H](N)[C@H](C)CC)nn3)CC2)n1,19*,HuH7 TTR inh=-4;TTR act confirm=1
CCOC(=O)c1c(-c2ccc(F)cc2)csc1NC(=O)CCN1CCOCC1,2,
CCN1C(=O)[C@H]2[C@@H](c3ccc(SC4CCCCC4)cc3)N3CCCC[C@@]3(C(=O)OC)[C@H]2C1=O,3,
O=C(CSc1cccc[n+]1[O-])c1cc(Cl)ccc1Cl,9.9*,HuH7 TTR inh=-9;TTR act confirm=0
C[C@H]1C(=O)CC[C@@]23CCCN2C(=O)CCC[C@@H]13,1,
CCOc1ccc(N=C2SCC(=O)N2CC)cc1,18*,HuH7 TTR inh=-11;TTR act confirm=0
O=C(c1ccccc1)N1CCN(Cc2cccc(Oc3ccccc3)c2)CC1,-2,
